Results taken from PubChem BioAssay AID1490 (National Center for Advancing Translational Sciences (NCATS), 2009).
Hit rate of the full screen: of about 310,000 compounds, about 11,000 (3.5%) were called active. Roughly 4% stayed inconclusive and do not appear here. The sample as a whole holds a higher share of actives than the screen did. Values without a mark were called inactive. The call rests on the fitted dose curve; in most records, active means well fitted inhibition curve with a large enough effect; inconclusive means small, poorly fitted or top-dose-only effect, or another doubt; inactive means no such curve, though single readings can be large or run the other way.

What follows are molecules tested against 4'-phosphopantetheinyl transferase ffp (Bacillus subtilis) (UniProt Q9F4F7) (assay: qHTS Assay for Inhibitors of Bacillus subtilis Sfp phosphopantetheinyl transferase (PPTase)). Settings: Biochemical Sfp PPTase activity.
Method in brief: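 Fluorescence-quenching assay with 15 nM Sfp, 5 uM rhodamine-CoA and 12.5 uM BHQ-2-labelled ybbR peptide in pH 7.6 Hepes/MgCl2 buffer. Enzyme was pre-incubated with compound for 15 min at room temperature. Rate was taken from the 30-min fluorescence change (525/598 nm).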
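Further: the enzyme is Sfp with the accession as filed and its product quenches rhodamine fluorescence.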
Potency means the concentration at half of the fitted maximal effect.
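Wherever largest response in the series, negative = inhibition is given: 0% = enzyme reaction without inhibitor and -100% = no enzyme wells.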

Point of comparison: O=c1[nH]c(SCc2ccccc2)nnc1-c1ccccc1, largest response in the series, negative = inhibition 15.9%. Against it:
- Cc1ccc(-c2ccc(=O)n(Cc3ccc(F)cc3Cl)n2)cc1 — lower, -21.9%
- Cc1noc(C)c1-c1cc(NCc2cccnc2)ncn1 — lower, -20.7%
- Cc1cc(NCc2cccnc2)no1 — lower, 1.54%
- CCN(CC)c1ccc(NC(=O)CCc2nnc3ccc(N4CCCCC4)nn23)c(C)c1 — lower, 2.26%
- CCOc1ccccc1CN1CCN(C2CCC2)CC1CCO (configuration not stated) — higher, 17.6%
- COC(=O)c1c(NC(=O)COc2ccc(Cl)cc2Cl)sc2c1CC(C)(C)NC2(C)C — lower, -6.17%
- O=C(CN(C(=O)CNC(=O)c1cccs1)c1cccc(F)c1)NC1CCCCC1 — lower, 6.32%
- O=C(CSCC(=O)Nc1cccc([N+](=O)[O-])c1)Nc1ccccc1 — lower, 7.95%
- COc1cccc(CNC(=O)CCCC(=O)Nc2cccc([N+](=O)[O-])c2)c1 — lower, 4.84%
- CC(=O)c1ccc(NC(=O)c2ccc(-n3cncn3)c([N+](=O)[O-])c2)cc1 — lower, -0.369%
- O=C(Nc1c2c(nn1-c1ccccc1)CS(=O)(=O)C2)C1CCCC1 — lower, 11.4%
- CSc1nnc2ccc(-c3ccc(C)cc3)nn12 — lower, 4.27%
- NC(=O)c1oc2ccccc2c1NC(=O)Cc1ccccc1 — lower, 0.75%
- COC(OC)c1ccnc(SCc2ccccc2Cl)n1 — lower, -3.61%
- COc1ccc2nc(SCc3ccccc3)nc(C)c2c1 — lower, -4.22%
- O=c1cc(O)nc(SCc2ccccc2Cl)[nH]1 — lower, -17.3%
- CS(=O)(=O)Nc1cccc(C2=NN(C(=O)c3cccc(F)c3)C(c3cccs3)C2)c1 (configuration not stated) — lower, 4.93%
- COC(=O)c1ccc2c(=O)n(CCN3CCOCC3)c(SCC(=O)Nc3cccc(OC)c3)nc2c1 — lower, 0.982%
- CN(C)C(=O)Cn1c(=O)n(S(=O)(=O)c2ccccc2)c2ccccc21 — lower, -0.847%
- Cc1ccc(C(=O)NC23CC4CC(CC(C4)C2)C3)c(Cl)c1 — lower, 2.46%
- Cc1ccc(C(=O)NCCNC(=O)c2ccccc2)cc1 — lower, 10.8%
- Cc1ccc(C(=O)Nc2sc(Cc3ccc4c(c3)OCO4)c(C)c2C(N)=O)cc1 — lower, -3.41%
- Cc1c(CC(=O)N2CCN(C(=O)C3COc4ccccc4O3)CC2)c(=O)oc2c(O)c(O)ccc12 (configuration not stated) — lower, -23.7%
- COc1cc(OC)c2c(C)cc(=O)oc2c1C(CCN1CCCCC1)c1ccc(N(C)C)cc1 (configuration not stated) — lower, -9.21%
- COc1ccc(-n2c(-c3ccc(OC)c(OC)c3)n[nH]c2=S)cc1 — lower, -14.3%
- COc1ccc(OC)c(-n2c(-c3ccn[nH]3)n[nH]c2=S)c1 — lower, -5.99%
- CCOC(=O)CNc1nc(Cl)nc(Nc2ccc(OC)cc2OC)n1 — lower, 11.3%
- COc1cc(OC)cc(C(=O)NCCCn2ccnc2)c1 — lower, 5.91%
- O=C(Nc1cccc(Cl)c1)OCc1ccccn1 — lower, 3.07%
- CN1C(=O)C(CC(=O)Nc2ccccc2)S/C1=N/c1nccs1 (configuration not stated) — lower, 15.1%
- CCOc1ccc(CN(C)C(=O)c2ccc(=O)[nH]c2)cc1 — lower, 8.69%
- COc1ccc(NS(=O)(=O)c2ccc(N3CCN(CCO)CC3)c([N+](=O)[O-])c2)cc1 — lower, -0.783%
- COC(=O)CNC(=O)c1cc(-c2ccncc2)nc2ccccc12 — lower, 8.93%
- CCCCN(C)CCCNC(=O)c1cc(-c2cccs2)nc2ccccc12 — lower, -6.84%
- Nc1ncn(C2OC(CO)C(O)C2O)c(=O)n1 (configuration not stated) — higher, 21.6%
- O=C1[C@H]2[C@H]3[C@H](O)[C@H](O)C/C(=N/OCc4ccccc4)[C@H]3CC[C@@H]2C(=O)N1Cc1ccccc1 — lower, -7.38%
- CCC(C)NC(=O)C1c2ccccc2Oc2ccccc21 (configuration not stated) — lower, 5.93%

With Cc1cccc(CNc2ccnc(-c3cccnc3)n2)c1 the Potency was 79.4 µM (active).
COC(=O)/C=C\C(=O)Nc1cccc([N+](=O)[O-])c1 was tested, and the Potency was 3.55 µM (active).
In the case of c1ccc(CSc2nnc(-c3ccco3)c(-c3ccco3)n2)cc1, the Potency is reported as 35.5 µM (active).
In the case of Clc1ccccc1CSc1nnc(-c2ccco2)c(-c2ccco2)n1, the Potency is reported as 20 µM (active).
In the case of Cc1ccc(C(=O)c2c(NC(=O)c3ccccc3)sc(C)c2C)cc1, the Potency is reported as 28.2 µM (active).
In the case of COc1ccccc1-n1c(-c2cc(-c3ccco3)[nH]n2)n[nH]c1=S, the Potency is reported as 50.1 µM (active).
With O=C(CC1SC(=Nc2ccccc2)N(Cc2ccccn2)C1=O)Nc1cccc(Cl)c1 (configuration not stated) the Potency was 44.7 µM (active).
For CCc1ccc(-c2cc(C(=O)NCc3ccco3)c3ccccc3n2)s1, the Potency was 31.6 µM (active).
With CC(C)(C)c1nnc(NC(=O)C2c3ccccc3Oc3ccccc32)s1 the Potency was 2.82 µM (active).
